Results as given in PubChem BioAssay (NCATS).
Several values for one entry are separate records, joined by “and”; a condition that tells them apart may be missing. Equal values may be shown once. Results filed as inconclusive are left out. Activity calls are given as the source filed them. The call rests on the fitted dose curve; in most records, active means well fitted inhibition curve with a large enough effect; inconclusive means small, poorly fitted or top-dose-only effect; inactive means flat fitted curve, though single readings scatter.

How the values were obtained:
[1] = system: FAB9; assay: qHTS profiling for inhibitors of Plasmodium falciparum proliferation (AID 504749);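 further: 0% = DMSO vehicle and full inhibition = artemisinin control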; settings: P. falciparum in erythrocytes, SYBR Green DNA, 72 h; series mostly up to 28.7 µM
How it was run: (§1)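 Parasite proliferation within erythrocytes, 72 h exposure. Endpoint: SYBR Green I fluorescence after overnight lysis at room temperature. Controls: 0.29 uM artemisinin, DMSO.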

[2] = system: GB4; assay: as above; settings: P. falciparum in erythrocytes, SYBR Green DNA, 72 h; series mostly up to 28.7 µM
How it was run: as §1

[3] = system: HB3; assay: as above; settings: P. falciparum in erythrocytes, SYBR Green DNA, 72 h; series mostly up to 28.7 µM
How it was run: as §1

[4] = system: ICS; assay: as above; settings: P. falciparum in erythrocytes, SYBR Green DNA, 72 h; series mostly up to 28.7 µM
How it was run: as §1

[5] = system: JCK; assay: as above; settings: P. falciparum in erythrocytes, SYBR Green DNA, 72 h; series mostly up to 28.7 µM
How it was run: as §1

[6] = system: N140; assay: as above; settings: P. falciparum in erythrocytes, SYBR Green DNA, 72 h; series mostly up to 28.7 µM
How it was run: as §1

[7] = system: P93_24; assay: as above; settings: P. falciparum in erythrocytes, SYBR Green DNA, 72 h; series mostly up to 28.7 µM
How it was run: as §1

[8] = system: P94_40; assay: as above; settings: P. falciparum in erythrocytes, SYBR Green DNA, 72 h; series mostly up to 28.7 µM
How it was run: as §1

[9] = system: PAD; assay: as above; settings: P. falciparum in erythrocytes, SYBR Green DNA, 72 h; series mostly up to 28.7 µM
How it was run: as §1

[10] = system: PC15; assay: as above; settings: P. falciparum in erythrocytes, SYBR Green DNA, 72 h; series mostly up to 28.7 µM
How it was run: as §1

[11] = system: PC26; assay: as above; settings: P. falciparum in erythrocytes, SYBR Green DNA, 72 h; series mostly up to 28.7 µM
How it was run: as §1

[12] = system: PC49; assay: as above; settings: P. falciparum in erythrocytes, SYBR Green DNA, 72 h; series mostly up to 28.7 µM
How it was run: as §1

[13] = system: SC27B; assay: as above; settings: P. falciparum in erythrocytes, SYBR Green DNA, 72 h; series mostly up to 28.7 µM
How it was run: as §1

[14] = system: TAB109; assay: as above; settings: P. falciparum in erythrocytes, SYBR Green DNA, 72 h; series mostly up to 28.7 µM
How it was run: as §1

[15] = system: TAB113; assay: as above; settings: P. falciparum in erythrocytes, SYBR Green DNA, 72 h; series mostly up to 28.7 µM
How it was run: as §1

[16] = system: TAB165; assay: as above; settings: P. falciparum in erythrocytes, SYBR Green DNA, 72 h; series mostly up to 28.7 µM
How it was run: as §1

[17] = system: W2; assay: as above; settings: P. falciparum in erythrocytes, SYBR Green DNA, 72 h; series mostly up to 28.7 µM
How it was run: as §1

[18] = system: CRL-7250; assay: Cytotoxic Profiling of Annotated Libraries Using Quantitative High-Throughput Screening (AID 1296008); settings: Five cell lines viability, CellTiter-Glo ATP luminescence, 48-72 h; max response: hits give low values; on max response: on the % scale 0 is the no-effect control and ±100 the full control effect
How it was run: (§2)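 Compounds were pin-transferred onto cells and incubated 48 or 72 hr at 37 degree Celsius, 95% humidity. CellTiter-Glo was added, plates sat 10 min at room temperature, then ATP-coupled luminescence was imaged as the viability read-out.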

[19] = system: HEK293; assay: as above; settings: Five cell lines viability, CellTiter-Glo ATP luminescence, 48-72 h; max response: hits give low values
How it was run: as §2

[20] = system: HaCat; assay: as above; settings: Five cell lines viability, CellTiter-Glo ATP luminescence, 48-72 h; max response: hits give low values
How it was run: as §2
Further: nearly all actives have a fitted effect of over 60% in size.

Nc1ccc(S(=O)(=O)Nc2nccs2)cc1
inactive: Potency [1] | Potency [2] | Potency [3] | Potency [4] | Potency [5] | Potency [6] | Potency [7] | Potency [8] | Potency [9] | Potency [10] | Potency [11] | Potency [12] | Potency [13] | Potency [14] | Potency [15] | Potency [16] | Potency [17] | max response [18] 0.415% and -2.54% | max response [19] 3.95% and -4.18% | max response [20] -0.23% and -23.1%

NC(=O)NNc1ccccc1
inactive: Potency [1] | Potency [2] | Potency [3] | Potency [4] | Potency [5] | Potency [6] | Potency [7] | Potency [8] | Potency [9] | Potency [10] | Potency [11] | Potency [12] | Potency [13] | Potency [14] | Potency [15] | Potency [16] | Potency [17] | max response [18] 2.83% | max response [19] 0.574% | max response [20] -7.26%

O=c1cc(CO)occ1O
inactive: Potency [1] | Potency [2] | Potency [3] | Potency [4] | Potency [5] | Potency [6] | Potency [7] | Potency [8] | Potency [9] | Potency [10] | Potency [11] | Potency [12] | Potency [13] | Potency [14] | Potency [15] | Potency [16] | Potency [17] | max response [18] -3.51% | outcome [19] | max response [20] 2.79%

CCCCCCCCCCCCCCCCCCOCC(O)CO (stereo not given)
inactive: Potency [1] | Potency [2] | Potency [3] | Potency [4] | Potency [5] | Potency [6] | Potency [7] | Potency [8] | Potency [9] | Potency [10] | Potency [11] | Potency [12] | Potency [13] | Potency [14] | Potency [15] | Potency [16] | Potency [17] | outcome [18] | outcome [19] | outcome [20]

CC1(C)CO[C@@H](CC(=O)O)CN1
inactive: Potency [1] | Potency [2] | Potency [3] | Potency [4] | Potency [5] | Potency [6] | Potency [7] | Potency [8] | Potency [9] | Potency [10] | Potency [11] | Potency [12] | Potency [13] | Potency [14] | Potency [15] | Potency [16] | Potency [17] | outcome [18] | outcome [19] | outcome [20]

NS(=O)(=O)c1cc2c(cc1Cl)NC(CSCc1ccccc1)=NS2(=O)=O
inactive: Potency [1] | Potency [2] | Potency [3] | Potency [4] | Potency [5] | Potency [6] | Potency [7] | Potency [8] | Potency [9] | Potency [10] | Potency [11] | Potency [12] | Potency [13] | Potency [14] | Potency [15] | Potency [16] | Potency [17] | max response [18] -1.78% | outcome [19] | max response [20] -9.13%

NC(CSCC(=O)O)C(=O)O (stereo not given)
inactive: Potency [1] | Potency [2] | Potency [3] | Potency [4] | Potency [5] | Potency [6] | Potency [7] | Potency [8] | Potency [9] | Potency [10] | Potency [11] | Potency [12] | Potency [13] | Potency [14] | Potency [15] | Potency [16] | Potency [17] | outcome [18] | outcome [19] | outcome [20]

CC1(C)OC(=O)NC1=O
inactive: Potency [1] | Potency [2] | Potency [3] | Potency [4] | Potency [5] | Potency [6] | Potency [7] | Potency [8] | Potency [9] | Potency [10] | Potency [11] | Potency [12] | Potency [13] | Potency [14] | Potency [15] | Potency [16] | Potency [17] | max response [18] 4.73% | outcome [19] | outcome [20]

O=C(Oc1ccccc1C(=O)O)c1ccccc1O
inactive: Potency [1] | Potency [2] | Potency [3] | Potency [4] | Potency [5] | Potency [6] | Potency [7] | Potency [8] | Potency [9] | Potency [10] | Potency [11] | Potency [12] | Potency [13] | Potency [14] | Potency [15] | Potency [16] | Potency [17] | max response [18] 4.21% | outcome [19] | outcome [20]

CC12CCC(CC1)C(C)(C)O2
inactive: Potency [1] | Potency [2] | Potency [3] | Potency [4] | Potency [5] | Potency [6] | Potency [7] | Potency [8] | Potency [9] | Potency [10] | Potency [11] | Potency [12] | Potency [13] | Potency [14] | Potency [15] | Potency [16] | Potency [17] | max response [18] 3.08% | outcome [19] | max response [20] -2.38%
